{"source": "PubChem BioAssay (NCI)", "note": "Values joined by “and” are separate entries in the source; they are usually repeats but may differ in a detail not shown here. Identical values can stand only once. This is part of a sample that, as a whole, favours compounds with a hit. Of some 83,000 tested, about 20% had one in any assay.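 Compound tested at a single concentration for 48 hours in 96-well plates; a percent growth value below 10 was scored as active.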 Active and inactive are the calls of the source.", "data": [{"test_system": "A549/ATCC NSCLC", "experiment": "NCI-60 one-dose screen, 48 h (100 = growth as untreated, 0 = no growth, -100 = all killed)", "details": "10 µM unless noted", "values": [{"smiles": "ON=C1CCCCCCCC1", "growth": "103% (inactive) and 110% (inactive)"}, {"smiles": "CCOC(=O)N(O)c1ccc(/C=C/c2ccccc2)cc1", "growth": "44% (inactive) and 77.1% (inactive)"}, {"smiles": "O=S(=O)(O)c1ccc(N=Nc2ccc(N=Nc3cccc4ccccc34)c(S(=O)(=O)O)c2)cc1", "growth": "109% (inactive)"}, {"smiles": "COc1ccc(-c2nn3c(-c4cc(F)c(Cl)cc4Cl)nnc3s2)cc1", "growth": "51.1% (inactive)"}, {"smiles": "CCc1c2c(nc3ccc(OCc4ccc(B5OC(C)(C)C(C)(C)O5)cc4)cc13)-c1cc3c(c(=O)n1C2)COC(=O)[C@]3(O)CC", "growth": "10.8% (inactive)"}, {"smiles": "O=C(O)c1ccccc1Cc1ccc(F)c2ccccc12", "growth": "101% (inactive) and 95.3% (inactive)"}, {"smiles": "CCCCC1COc2cccc3c2N1C=C/C3=C\\C(=O)N(C)c1cccc(Cl)c1", "note": "(stereo unspecified)", "growth": "99.5% (inactive)"}, {"smiles": "COc1ccc(/C=C2\\COc3ccc(O)c(O)c3C2=O)c(OC)c1OC", "growth": "43.1% (inactive)"}, {"smiles": "CC12OC(CC(O)C1O)n1c3ccccc3c3c4c(c5c6ccccc6n2c5c31)C(=O)N(CCN1CCOCC1)C4=O", "note": "(stereo unspecified)", "growth": "-31.8% (active)"}, {"smiles": "COc1ccc(/C=N/C2=C(C#N)C(c3ccccc3)c3c(ccc4ccccc34)O2)cc1", "note": "(stereo unspecified)", "growth": "41.9% (inactive)"}, {"smiles": "COc1ccc(-c2cc3cnc4ccccc4c3oc2=O)cc1", "growth": "101% (inactive)"}, {"smiles": "O=C(/C=C/c1ccc(F)cc1)Nc1ncc(Cc2ccc(F)cc2)s1", "growth": "38.1% (inactive)"}, {"smiles": "COc1cc(/C=C2\\CCC/C(=C\\c3cc(CN4CCCC4)c(O)c(OC)c3)C2=O)cc(CN2CCCC2)c1O", "growth": "43.7% (inactive)"}, {"smiles": "CN(C)CCCn1c2c(c3ccc(N4CCNCC4)cc3c1=O)C(=O)c1ccccc1-2", "growth": "-61.7% (active)"}, {"smiles": "C=CCOc1ccc(/C=C2\\SC(=S)N(CCc3ccc(O)cc3)C2=O)cc1", "growth": "88.8% (inactive)"}, {"smiles": "CCOC(=O)C1=C(C)N=C2SC=C(c3ccc(F)cc3)N2[C@H]1c1cn(-c2ccccc2)nc1-c1ccc(Cl)cc1", "growth": "77.8% (inactive)"}, {"smiles": "COc1ccc(/C=N/NC(=O)CN2CCN(c3cc4c(cc3F)c(=O)c(C(=O)O)cn4C3CC3)CC2)cc1O", "growth": "99.5% (inactive)"}, {"smiles": "COc1cccc(C2C(C#N)=C(N)Oc3cc(OCCCCCC[P+](c4ccccc4)(c4ccccc4)c4ccccc4)ccc32)c1", "note": "(stereo unspecified)", "growth": "10.2% (inactive)"}, {"smiles": "Cc1nn(-c2nc(-c3cc4ccccc4oc3=O)cs2)c(C)c1N=Nc1ccccc1", "growth": "114% (inactive)"}, {"smiles": "Cn1cc2c(=O)nc3c(-c4nc5ccccc5[nH]4)n[nH]n3c2n1", "growth": "79.2% (inactive)"}, {"smiles": "O=C1c2cccc3cccc(c23)C(=O)N1N1C(=O)c2cccc3c(N4CCNCC4)ccc(c23)C1=O", "growth": "89.9% (inactive)"}, {"smiles": "Cc1nc2sc(C(=O)Nc3cccc4ncccc34)c(N)c2cc1C(C)O", "note": "(stereo unspecified)", "growth": "81.3% (inactive)"}, {"smiles": "CCOC(=O)c1nc2c3ccccc3cnn2c1C(=O)c1ccc(OC)cc1", "growth": "87.2% (inactive)"}, {"smiles": "O=C1/C(=C/c2ccccc2[N+](=O)[O-])Cc2ccccc21", "growth": "41.4% (inactive) and -6.77% (active)"}, {"smiles": "COc1cc(/C=C2/C=C(c3ccc(C(C)(C)C)cc3)N(CCc3ccc(S(N)(=O)=O)cc3)C2=O)cc(OC)c1OC", "growth": "38.2% (inactive)"}, {"smiles": "COC(=O)N/N=C/c1c[n+]([O-])c2ccccc2[n+]1[O-]", "growth": "93.1% (inactive)"}, {"smiles": "Cc1nc(-n2[nH]c(=O)ccc2=O)sc1N=Nc1ccccc1", "growth": "104% (inactive)"}, {"smiles": "CC1(Cc2ccccc2)CC2=C(C(=O)O1)C(c1ccccc1)NC(=O)N2", "note": "(stereo unspecified)", "growth": "112% (inactive)"}, {"smiles": "Cc1ccc(/C=C/c2c(C(=O)/C=C/c3ccccc3)c(C)nc3ccccc23)cc1", "growth": "30.8% (inactive)"}, {"smiles": "CC1=C2[C@@H](CC1)[C@]1(C)O[C@@](C3CC3)(C[C@H]1OC(=O)CO)[C@H]2OC(=O)/C=C/c1ccccc1", "growth": "79% (inactive)"}, {"smiles": "COc1ccc(S(=O)(=O)Nc2cc(Sc3cccc4cccnc34)c(O)c3ccccc23)cc1", "growth": "13.3% (inactive)"}, {"smiles": "CCN(CC)CCCN1C(=O)c2c(c(C)c3c(oc4cc(OC)ccc43)c2C)C1=O", "growth": "92.5% (inactive)"}, {"smiles": "CN1Cn2c(ccc2C(F)(F)F)C(=O)CS1(=O)=O", "growth": "108% (inactive)"}, {"smiles": "O=c1cc(N/N=C/c2ccc(F)cc2)c2cc(Cl)ccc2[nH]1", "growth": "89.3% (inactive)"}, {"smiles": "Cc1cccc(-c2nnc(SCC(=O)Nc3ncc(Cc4ccccc4)s3)n2N2C(=O)CSC2=S)c1", "growth": "7.99% (active)"}, {"smiles": "COc1ccc(/C(C)=C(\\c2ccc(OCCN3CCCCCC3)cc2)c2ccc(OC(=O)C3CCCCC3)cc2)cc1", "growth": "-32.9% (active)"}, {"smiles": "COc1ccc2c(c1)c(C(=O)c1nc(-c3cn(C)c4ccccc34)no1)cn2C", "growth": "90.7% (inactive)"}, {"smiles": "CCOC(=O)c1nnn(Cc2cc(=O)oc3c2ccc2ccccc23)c1C", "growth": "102% (inactive)"}]}, {"test_system": "786-0 renal", "experiment": "NCI-60 one-dose screen, 48 h (100 = growth as untreated, 0 = no growth, -100 = all killed)", "details": "10 µM unless noted", "values": [{"smiles": "ON=C1CCCCCCCC1", "growth": "116% (inactive) and 95.6% (inactive)"}, {"smiles": "CCOC(=O)N(O)c1ccc(/C=C/c2ccccc2)cc1", "growth": "70.3% (inactive) and 73.7% (inactive)"}, {"smiles": "O=S(=O)(O)c1ccc(N=Nc2ccc(N=Nc3cccc4ccccc34)c(S(=O)(=O)O)c2)cc1", "growth": "107% (inactive)"}, {"smiles": "COc1ccc(-c2nn3c(-c4cc(F)c(Cl)cc4Cl)nnc3s2)cc1", "growth": "46.2% (inactive)"}, {"smiles": "CCc1c2c(nc3ccc(OCc4ccc(B5OC(C)(C)C(C)(C)O5)cc4)cc13)-c1cc3c(c(=O)n1C2)COC(=O)[C@]3(O)CC", "growth": "10.6% (inactive)"}, {"smiles": "O=C(O)c1ccccc1Cc1ccc(F)c2ccccc12", "growth": "125% (inactive) and 110% (inactive)"}, {"smiles": "CCCCC1COc2cccc3c2N1C=C/C3=C\\C(=O)N(C)c1cccc(Cl)c1", "note": "(stereo unspecified)", "growth": "99.8% (inactive)"}, {"smiles": "COc1ccc(/C=C2\\COc3ccc(O)c(O)c3C2=O)c(OC)c1OC", "growth": "28% (inactive)"}, {"smiles": "CC12OC(CC(O)C1O)n1c3ccccc3c3c4c(c5c6ccccc6n2c5c31)C(=O)N(CCN1CCOCC1)C4=O", "note": "(stereo unspecified)", "growth": "1.94% (active)"}, {"smiles": "COc1ccc(/C=N/C2=C(C#N)C(c3ccccc3)c3c(ccc4ccccc34)O2)cc1", "note": "(stereo unspecified)", "growth": "29.2% (inactive)"}, {"smiles": "COc1ccc(-c2cc3cnc4ccccc4c3oc2=O)cc1", "growth": "89% (inactive)"}, {"smiles": "O=C(/C=C/c1ccc(F)cc1)Nc1ncc(Cc2ccc(F)cc2)s1", "growth": "46.7% (inactive)"}, {"smiles": "COc1cc(/C=C2\\CCC/C(=C\\c3cc(CN4CCCC4)c(O)c(OC)c3)C2=O)cc(CN2CCCC2)c1O", "growth": "-4.39% (active)"}, {"smiles": "CN(C)CCCn1c2c(c3ccc(N4CCNCC4)cc3c1=O)C(=O)c1ccccc1-2", "growth": "-95.3% (active)"}, {"smiles": "C=CCOc1ccc(/C=C2\\SC(=S)N(CCc3ccc(O)cc3)C2=O)cc1", "growth": "100% (inactive)"}, {"smiles": "CCOC(=O)C1=C(C)N=C2SC=C(c3ccc(F)cc3)N2[C@H]1c1cn(-c2ccccc2)nc1-c1ccc(Cl)cc1", "growth": "87.6% (inactive)"}, {"smiles": "COc1ccc(/C=N/NC(=O)CN2CCN(c3cc4c(cc3F)c(=O)c(C(=O)O)cn4C3CC3)CC2)cc1O", "growth": "101% (inactive)"}, {"smiles": "COc1cccc(C2C(C#N)=C(N)Oc3cc(OCCCCCC[P+](c4ccccc4)(c4ccccc4)c4ccccc4)ccc32)c1", "note": "(stereo unspecified)", "growth": "-46.3% (active)"}, {"smiles": "Cc1nn(-c2nc(-c3cc4ccccc4oc3=O)cs2)c(C)c1N=Nc1ccccc1", "growth": "104% (inactive)"}, {"smiles": "Cn1cc2c(=O)nc3c(-c4nc5ccccc5[nH]4)n[nH]n3c2n1", "growth": "80.7% (inactive)"}, {"smiles": "O=C1c2cccc3cccc(c23)C(=O)N1N1C(=O)c2cccc3c(N4CCNCC4)ccc(c23)C1=O", "growth": "73.7% (inactive)"}, {"smiles": "Cc1nc2sc(C(=O)Nc3cccc4ncccc34)c(N)c2cc1C(C)O", "note": "(stereo unspecified)", "growth": "86.2% (inactive)"}, {"smiles": "CCOC(=O)c1nc2c3ccccc3cnn2c1C(=O)c1ccc(OC)cc1", "growth": "102% (inactive)"}, {"smiles": "O=C1/C(=C/c2ccccc2[N+](=O)[O-])Cc2ccccc21", "growth": "45% (inactive) and 26.5% (inactive)"}, {"smiles": "COc1cc(/C=C2/C=C(c3ccc(C(C)(C)C)cc3)N(CCc3ccc(S(N)(=O)=O)cc3)C2=O)cc(OC)c1OC", "growth": "29.7% (inactive)"}, {"smiles": "COC(=O)N/N=C/c1c[n+]([O-])c2ccccc2[n+]1[O-]", "growth": "93.8% (inactive)"}, {"smiles": "Cc1nc(-n2[nH]c(=O)ccc2=O)sc1N=Nc1ccccc1", "growth": "94.4% (inactive)"}, {"smiles": "CC1(Cc2ccccc2)CC2=C(C(=O)O1)C(c1ccccc1)NC(=O)N2", "note": "(stereo unspecified)", "growth": "100% (inactive)"}, {"smiles": "Cc1ccc(/C=C/c2c(C(=O)/C=C/c3ccccc3)c(C)nc3ccccc23)cc1", "growth": "25.8% (inactive)"}, {"smiles": "CC1=C2[C@@H](CC1)[C@]1(C)O[C@@](C3CC3)(C[C@H]1OC(=O)CO)[C@H]2OC(=O)/C=C/c1ccccc1", "growth": "73.2% (inactive)"}, {"smiles": "COc1ccc(S(=O)(=O)Nc2cc(Sc3cccc4cccnc34)c(O)c3ccccc23)cc1", "growth": "28.5% (inactive)"}, {"smiles": "CCN(CC)CCCN1C(=O)c2c(c(C)c3c(oc4cc(OC)ccc43)c2C)C1=O", "growth": "-79% (active)"}, {"smiles": "CN1Cn2c(ccc2C(F)(F)F)C(=O)CS1(=O)=O", "growth": "96.7% (inactive)"}, {"smiles": "O=c1cc(N/N=C/c2ccc(F)cc2)c2cc(Cl)ccc2[nH]1", "growth": "89.5% (inactive)"}, {"smiles": "Cc1cccc(-c2nnc(SCC(=O)Nc3ncc(Cc4ccccc4)s3)n2N2C(=O)CSC2=S)c1", "growth": "29.8% (inactive)"}, {"smiles": "COc1ccc(/C(C)=C(\\c2ccc(OCCN3CCCCCC3)cc2)c2ccc(OC(=O)C3CCCCC3)cc2)cc1", "growth": "-84.2% (active)"}, {"smiles": "COc1ccc2c(c1)c(C(=O)c1nc(-c3cn(C)c4ccccc34)no1)cn2C", "growth": "107% (inactive)"}, {"smiles": "CCOC(=O)c1nnn(Cc2cc(=O)oc3c2ccc2ccccc23)c1C", "growth": "102% (inactive)"}]}]}
